For assay [1], the target named is Cytochrome P450 3A4 (Homo sapiens) (UniProt P08684). As to the kind of experiment: qHTS Assay for Inhibitors and Substrates of Cytochrome P450 3A4 (AID 884). Also: % is scaled to controls: 0 for no effect and ±100 for the full control effect; nearly all actives have a fitted effect of over 50% in size. An outline of the steps: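 20 nM human CYP3A4 with 25 uM Luciferin-PPXE (at KM) in 200 mM KPO4, preincubated 10 min with compound; NADPH regeneration started a 60 min RT reaction. Luciferin detected by luminescence, normalized to 57 uM ketoconazole as full inhibition.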
A general note: qHTS replaces the single test concentration by a dilution series.

Assay [2] can be described thus: Confirmation and Secondary Assay for Modulators of Hemoglobin Beta Chain Splicing at IVS2 654 locus (AID 910).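 Also: per-well total GFP intensity by laser scanning cytometry after 2-day treatment; % of control where 0% means no effect.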 In short, it runs like this:
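HeLa cells stably carrying EGFP interrupted by mutant beta-globin IVS2-654 intron (CMV-driven) were treated with compound for 2 days at 37C; corrected splicing was scored as total peak GFP intensity per well (488 nm excitation, 500-520 nm emission).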

The nature of assay [3]: Confirmation and Secondary Assay for Modulators of Hemoglobin Beta Chain Splicing at IVS2 705 locus (AID 930).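 Also: HeLa cells stably expressing the EGFP-705 splicing reporter; GFP fluorescence per well restored by corrected splicing of the IVS2-705 intron in EGFP; % of control where 0% means no effect.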 An outline of the steps:
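Per-well GFP, captured at 1 x 8 µm resolution with 488 nm excitation, served as the read-out for HeLa EGFP-705 cells incubated 2 days with test compound versus DMSO.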

Assay [4] can be described thus: qHTS Assay for Lipid Storage Modulators (AID 1519; calls by dose curve; as to activity change, negative = inhibition: % is scaled to controls: 0 for no effect and ±100 for the full control effect). To be noted: Drosophila S3 cells, BODIPY lipid droplet/cell ratio, laser cytometry, cells loaded with oleic acid; for activity change, negative = inhibition: at 57.5 µM (top of the series). In short, it runs like this:
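Cells seeded at 5,000 per well were treated with compounds over a concentration series and loaded with oleic acid (400 uM, as added). Lipid droplet fluorescence (488 nm excitation, 500-530 nm channel) was read by laser-scanning cytometry and normalized to 20 uM Triacsin C.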

For assay [5], the target named is Cytochrome P450 3A4 (Homo sapiens) (UniProt P08684). Kind of assay: qHTS Assay for Activators of Cytochrome P450 3A4 (AID 885). Also: nearly all actives have a fitted effect of over 65% in size. In short, it runs like this: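 Steps: enzyme/substrate mix dispensed; compound added, 10 min RT; NADPH regeneration solution added, 60 min RT; luciferin detection buffer stops reaction; 20 min later luminescence measured.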
Where [6] appears, read: measured here: cell count channel max response.
Where [7] appears, read: measured here: lipid channel max response.

Inconclusive results are not listed. Activity calls are given as the source filed them. Unless noted, calls follow the shape of the dose curve; as a rule, active = well fitted curve in the direction sought with a large enough effect; inconclusive = small, poorly fitted or top-dose-only effect, or another doubt; inactive = no such curve, though single readings can be large; an effect the other way counts as inactive or inconclusive.

Among the data in PubChem BioAssay (NCATS) are Potency, activity change, negative = inhibition and max response values, retold here.

Cytochrome P450 3A4 (Homo sapiens), sequence (P08684 whole entry, looked up): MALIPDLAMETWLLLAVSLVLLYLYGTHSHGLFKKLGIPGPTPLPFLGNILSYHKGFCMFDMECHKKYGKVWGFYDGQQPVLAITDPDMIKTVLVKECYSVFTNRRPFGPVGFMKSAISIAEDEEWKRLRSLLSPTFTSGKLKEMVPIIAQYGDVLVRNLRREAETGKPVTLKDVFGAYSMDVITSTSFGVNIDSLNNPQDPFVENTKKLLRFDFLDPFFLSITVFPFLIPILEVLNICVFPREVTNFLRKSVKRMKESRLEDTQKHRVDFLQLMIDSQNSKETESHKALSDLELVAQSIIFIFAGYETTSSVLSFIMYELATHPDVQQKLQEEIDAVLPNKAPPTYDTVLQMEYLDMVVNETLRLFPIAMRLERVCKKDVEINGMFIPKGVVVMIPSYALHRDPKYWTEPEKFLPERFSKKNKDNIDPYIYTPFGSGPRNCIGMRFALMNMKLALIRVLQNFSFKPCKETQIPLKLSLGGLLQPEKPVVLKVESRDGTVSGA

Consider `CC(C)CCCC(C)C1CCC2C3CC(O)[C@@]4(O)CC(O)CC[C@@]4(C)C3CC[C@@]12C` (stereo partly specified), for which the Potency result in assay [1], in assay [2] and in assay [3] was “inactive” in each case. Also, the activity change, negative = inhibition in assay [4] was 4.13% (inactive). In addition, the results for the max response in assay [4] (setting [6]) and in assay [4] (setting [7]) were 10.2% and 14.9%, respectively.
For the molecule `C/C=C(/C)C(=O)OC1C(OC(C)=O)[C@@]2(CO)C(O)C[C@@]3(C)C(=CCC4[C@@]5(C)CCC(OC6OC(C(=O)O)[C@@H](O[C@@H]7OC(CO)C(O)C(O)C7O)C(O)[C@H]6O[C@@H]6OC(CO)C(O)C(O)C6O)[C@](C)(CO)C5CC[C@@]43C)C2CC1(C)C` (stereo partly specified), the Potency entry in assay [1], in assay [2] and in assay [3] was “inactive” each time. Further, the activity change, negative = inhibition in assay [4] is 9.44% (inactive). Also, the max response in assay [4] (setting [6]) came to 18%; in assay [4] (setting [7]), 28.7%.
`C=CCCCCCCCCCCCC(O)CC(O)CO` (stereo unspecified) (tested in a mixture with another compound): the Potency result in assay [1], in assay [2] and in assay [3] was “inactive” in each case. Moreover, in assay [4], the activity change, negative = inhibition was 11.1% (inactive). In addition, the results for the max response in assay [4] (setting [6]) and in assay [4] (setting [7]) were 1.75% and 15.4%, respectively.
For the molecule `CC(C)C(C)/C=C/C(C)C1CCC2C3=CC=C4CC(O)CCC4(C)C3CCC21C` (stereo unspecified), the Potency result in assay [1], in assay [2] and in assay [3] was “inactive” each time. Further, the activity change, negative = inhibition in assay [4] is 4.22% (inactive). Also, the figures for the max response in assay [4] (setting [6]) and in assay [4] (setting [7]) were 8.27% and 15.2%, respectively.
With `COc1ccc(-c2cc(=O)c3c(O)c(OC)c(O[C@@H]4OC(COC5OC(C)C(O)C(O)[C@@H]5O)C(O)C(O)C4O)cc3o2)cc1` (stereo partly specified), the Potency entry in assay [1], in assay [2] and in assay [3] was “inactive” throughout. In assay [4], the activity change, negative = inhibition was 4.35% (inactive). For the same molecule, the max response was 13.3% in assay [4] (setting [6]) and 15.5% in assay [4] (setting [7]).
In the case of `COc1ccc(C(=O)/C=C/c2ccccc2)cc1`, the Potency entry in assay [1], in assay [2] and in assay [3] was “inactive” in each case. The activity change, negative = inhibition in assay [4] is 8.41% (inactive). The max response in assay [4] (setting [6]) is -9.97%; in assay [4] (setting [7]), -1.31%.
For the molecule `CC(=O)OC1CC2C(C)(C)C(O)CCC2(C)C2CC[C@]3(C)C(=CC(=O)OC3c3ccoc3)C12C` (stereo partly specified), the Potency entry in assay [5], in assay [2] and in assay [3] was “inactive” throughout. In addition, in assay [4], the activity change, negative = inhibition was -0.0065% (inactive). Besides, the max response in assay [4] (setting [6]) was -9.39%; in assay [4] (setting [7]), -0.419%.
`COC1=CC(=O)C(O)=C/C1=C\C=C\c1ccccc1`: the Potency entry in assay [5], in assay [2] and in assay [3] was “inactive” each time. Also, the activity change, negative = inhibition in assay [4] was -23.3% (inactive). Besides, the max response in assay [4] (setting [6]) was -8.41%; in assay [4] (setting [7]), -29.1%.
For `C=CCCCCCCCCCCCc1ccco1`, the Potency entry in assay [1], in assay [2] and in assay [3] was “inactive” each time. Further, the activity change, negative = inhibition in assay [4] was 3.13% (inactive). Moreover, the max response came out at 16.1% in assay [4] (setting [6]) and 21.7% in assay [4] (setting [7]).
Consider `COC(=O)c1cc(=O)c(O)c2c(O)c(O)ccc2c1`, for which the Potency result in assay [1], in assay [2] and in assay [3] was “inactive” in each case. In addition, the activity change, negative = inhibition in assay [4] is -1% (inactive). Moreover, the max response was -7.53% in assay [4] (setting [6]) and -9.52% in assay [4] (setting [7]).
In the case of `CSC(N)=NCCCC(N)C(=O)O` (stereo unspecified), the Potency entry in assay [1] and in assay [3] was “inactive” each time. Also, the activity change, negative = inhibition in assay [4] is 1.56% (inactive). The values for the max response in assay [4] (setting [6]) and in assay [4] (setting [7]) were 5.01% and 8.49%, respectively.
Regarding `O=c1c(O)c(-c2ccccc2)oc2ccccc12`, the Potency result in assay [5] and in assay [3] was “inactive” throughout. Moreover, in assay [4], the activity change, negative = inhibition is 0.0192% (inactive). Moreover, the max response in assay [4] (setting [6]) was -10%; in assay [4] (setting [7]), -11.2%.
With `COc1cc(O)cc(/C=C/c2ccccc2)c1`, the Potency entry in assay [5] and in assay [3] was “inactive” in each case. The activity change, negative = inhibition in assay [4] is 5.85% (inactive). Also, the max response is -8.15% in assay [4] (setting [6]) and -0.333% in assay [4] (setting [7]).
`COC(=O)[C@]1(C)CCC[C@]2(C)c3ccc(C(C)C)cc3C(=O)CC12` (stereo partly specified): the Potency result in assay [5], in assay [2] and in assay [3] was “inactive” each time. In addition, the activity change, negative = inhibition in assay [4] was 1.78% (inactive). For the same molecule, the max response is 15.8% in assay [4] (setting [6]) and 18.5% in assay [4] (setting [7]).
As to `CC(=O)OC[C@@]1(O)C[C@]23CCC4c5ccoc5CC[C@@]4(C)C2CCC1C3` (stereo partly specified), the Potency result in assay [2] and in assay [3] was “inactive” each time. The activity change, negative = inhibition in assay [4] is 6.91% (inactive). For the same molecule, the max response in assay [4] (setting [6]) was determined as 7.17%; in assay [4] (setting [7]), 15.2%.
Regarding `Cc1cn(C2CC(N=[N+]=[N-])C(CO)O2)c(=O)[nH]c1=O` (stereo unspecified), in assay [2], the Potency entry is “inactive”. The activity change, negative = inhibition in assay [4] was 9.63% (inactive). Further, the max response in assay [4] (setting [6]) was determined as 4.71%; in assay [4] (setting [7]) it was 18.1%.
In the case of `COC(=O)CCC(C)C1CCC2C3C(O)C[C@@H]4CC(O)CC[C@@]4(C)C3CC(O)[C@]12C` (stereo partly specified), the Potency result in assay [2] and in assay [3] was “inactive” throughout. In assay [4], the activity change, negative = inhibition was 2.8% (inactive). In addition, the max response in assay [4] (setting [6]) was -0.322%; in assay [4] (setting [7]), 3.42%.
Consider `CC(C)c1ccc2c(c1)CCC1C(C)(C(N)=O)CCCC21C` (stereo unspecified), for which the Potency entry in assay [5], in assay [2] and in assay [3] was “inactive” each time. Also, the activity change, negative = inhibition in assay [4] is -15.9% (inactive). Besides, the max response in assay [4] (setting [6]) was -2.05%; in assay [4] (setting [7]), -18.2%.
`CC1=C(C(=O)O)N2C(=O)C(NC(=O)C(N)c3ccccc3)C2SC1` (stereo unspecified): the Potency result in assay [2] and in assay [3] was “inactive” throughout. The activity change, negative = inhibition in assay [4] was 9.95% (inactive). For the same molecule, the max response in assay [4] (setting [6]) was found to be 9.88%; in assay [4] (setting [7]), 24.8%.
Take `CC(=O)c1c(O)c(C)c(O)c2c1OC1=CC(=O)C(C(C)=O)C(=O)C12C` (stereo unspecified): the Potency result in assay [2] and in assay [3] was “inactive” each time. The activity change, negative = inhibition in assay [4] was 6.96% (inactive). In addition, the max response was determined as 24.8% in assay [4] (setting [6]) and 22.6% in assay [4] (setting [7]).
